Yeast superoxide – yeast age-related superoxide inhibition as caloric restriction mimetic. S. cerevisiae aged cells, superoxide DHE fluorescence; stronger effect = lower value. superoxide response (% of plate mean), % at 10 µM. 330,000 tested, 0.18% active. AID 2690;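 active = superoxide response under a set limit, about three screen SD below normal, cut at about 65% in these data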;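 also: yeast aged for seven days with compound at 30 °C before DHE staining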
V-ATPase pHluor – yeast V-ATPase proton transport regulation by pHLuorin; S. cerevisiae, pHLuorin cytosolic pH fluorescence; response, % at 10 µM; 350,000 tested, 0.37% active; AID 504577; in the data active = response mostly above about 7.3%, no sharp cut-off; inactive = mostly below about 5.4%; also: actives read high
PolyA inhibitor – inhibitors of polyadenylation in S. cerevisiae | S. cerevisiae SKY197-pL101 polyadenylation reporter, beta-gal luminescence; efflux-impaired pdr1/pdr3 knockout yeast; score 100 = 6 SD above DMSO | activity score, % at 12 µM | 300,000 tested, 0.02% active;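 active = lowest replicate activity score at least 50, where 100 means six control SD above control mean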;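 also: yeast exposed to compound for 9 h at 30 °C; higher score means more reporter readthrough which indicates perturbed polyadenylation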
JMJD2C inh – inhibitors of human GASC-1 (JMJD2C) demethylase; GST-JMJD2C(1-420) H3K9me3 demethylation, DELFIA europium; inhibition, % at 2.35 µM; 330,000 tested, 0.069% active; Q9H3R0;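 active = more than half of a compound's replicate wells show inhibition beyond 50%, single wells judged on their own value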;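 also: signal counts dimethyl H3K9 product captured on neutravidin plate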
PKA-R2B activ – activators of human PKA-R2B complex | P22694+P31323 | 340,000 tested, 0.079% active | PKA-R2B holoenzyme dissociation, Cy5-IP20 fluorescence polarization; R2B truncated from residue 108, S112A mutant; 0% DMSO only, 100% 113 µM cGMP | activation, % at 11.4 µM;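 active = activation above a cutoff set at the mean over all compounds plus 3 SD, cut at about 18% in these data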;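 also: higher means more holoenzyme dissociation and a rise in polarization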
Target sequence (P31323 whole entry, looked up, other chains not shown, the tested form may be a part): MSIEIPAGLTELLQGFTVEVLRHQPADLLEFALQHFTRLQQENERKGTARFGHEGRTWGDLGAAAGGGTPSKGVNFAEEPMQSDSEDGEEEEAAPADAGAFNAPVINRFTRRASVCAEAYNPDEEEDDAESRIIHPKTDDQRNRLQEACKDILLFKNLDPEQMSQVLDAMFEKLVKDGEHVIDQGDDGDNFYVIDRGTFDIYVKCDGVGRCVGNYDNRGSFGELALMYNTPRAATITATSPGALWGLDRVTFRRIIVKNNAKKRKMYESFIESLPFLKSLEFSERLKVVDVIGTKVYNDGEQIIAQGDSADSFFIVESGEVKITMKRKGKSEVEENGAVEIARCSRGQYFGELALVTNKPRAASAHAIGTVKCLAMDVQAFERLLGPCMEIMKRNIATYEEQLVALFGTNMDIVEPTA
PKA-R1A act – activates the PKA-R1A holoenzyme complex; P00514+P68181; PKA-R1A dissociation, Cy5-IP20 fluorescence polarization; scaled: DMSO 0%, 113 µM cGMP 100%; activation, % at 11.4 µM; 340,000 tested, 0.083% active;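 active = percent activation above the mean of all tested compounds plus 3 SD, cut at about 19% in these data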;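 also: higher means more PKAc released from R1A so a rise in polarization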
V-ATPase pH SP – modulates yeast V-ATPase proton transport | response, % at 10 µM | shares compounds with V-ATPase pHluor | S. cerevisiae pHLuorin cytosolic pH | AID 602197 | 980 tested, 2% active; in the data active = response above about 24%
Of the large screens only hits and unclear results are named; the others gave an inactive call (follow-up assays come after a bar, where shown). A selection: hits, their analogues and other compounds. The true share with any hit is near 0.78%.

O=C1CN(C(=O)COc2ccc(Br)cc2Br)c2ccccc2N1	V-ATPase pHluor 8.8 | V-ATPase pH SP inactive
O=C1C(C=NC2CC2)=C(O)c2ccccc21	V-ATPase pHluor 9.8 | V-ATPase pH SP inactive
O=C(OCC(=O)N1CCCC1=O)c1cc2ccccc2o1	none (no result: PolyA inhibitor)
Cc1ccc(-n2nc(C(=O)NN)c(C)c(C#N)c2=O)cc1Cl	none
Cc1c(C(=O)NN)nn(-c2ccc(Cl)cc2)c(=O)c1C#N	none (no result: PolyA inhibitor) | V-ATPase pH SP inactive
Cc1nn(CC2CC2)c(=O)n1-c1ccc(Cl)cc1	none | V-ATPase pH SP inactive
O=c1ccc(OCCOc2ccccc2)nn1-c1ccccc1	V-ATPase pHluor 14.7 | V-ATPase pH SP inactive
Cn1c(=O)c(-c2cc(Br)ccc2N)nc2ccccc21	none | V-ATPase pH SP inactive
O=C1CN(C(=O)COc2ccc(Br)cc2F)c2ccccc2N1	none
Cc1ccc(-c2cc(C(=O)N/N=C/c3ccoc3)c3ccccc3n2)cc1	none (no result: PolyA inhibitor)
Cc1nn(-c2ccc(Cl)cc2)c(=O)c2c(C)noc12	none | V-ATPase pH SP inactive
Nc1ccccc1NC1=CC(=O)CC(c2ccco2)C1 (stereo not given)	V-ATPase pHluor 11 | V-ATPase pH SP inactive
COC(=O)N/N=C/c1cn(Cc2ccccc2F)c2ccccc12	V-ATPase pHluor 10 | V-ATPase pH SP inactive
CN(CC(=O)Nc1cc(S(=O)(=O)N2CCOCC2)ccc1Cl)C1CCS(=O)(=O)C1 (stereo not given)	V-ATPase pHluor 7.6 | V-ATPase pH SP inactive
O=C(Nc1ccc(Cl)c(Cl)c1)OCc1cnc(Cl)s1	none
Nc1nc(SCC(=O)Nc2ccc(Cl)cn2)n[nH]1	none
Cc1cccc(/C(N)=N/OC(=O)Cc2cccs2)c1	V-ATPase pHluor 8.5 | V-ATPase pH SP inactive
CN(C)c1ccc(S(=O)(=O)NCC(=O)NCc2ccccc2)cc1[N+](=O)[O-]	none
CC(CN1CCCCC1)OC(=O)CCc1ccccc1 (stereo not given)	V-ATPase pHluor 9.8 | V-ATPase pH SP inactive
CC1CN(CC(O)COc2ccc(C(C)C)cc2)CC(C)O1 (stereo not given)	V-ATPase pHluor 8.8 | V-ATPase pH SP inactive
CN(C(=O)COC(=O)c1ccc(Cl)cc1N)C1CCS(=O)(=O)C1 (stereo not given)	V-ATPase pHluor 11 | V-ATPase pH SP inactive
O=C1CC(=O)C(n2cncn2)C(c2c(F)cccc2Cl)C1 (stereo not given)	none
CCOC(=O)Cn1c(=O)c(-c2ccccc2N)nc2ccccc21	none | V-ATPase pH SP inactive
O=C(CSc1nnc(NC(=O)c2ccco2)s1)Nc1ccc2c(c1)OCCO2	none
O=C(Nc1ccc(Oc2ccccc2)nc1)C1CCN(Cc2ccco2)CC1	V-ATPase pHluor 8.7 | V-ATPase pH SP inactive
Cc1ccc(S(=O)(=O)N(C)c2ccccc2C(=O)NC2CCCC2)cc1	none
CCOC(=O)Cn1c(C)cc(=O)c2ccccc21	none | V-ATPase pH SP inactive
CCCCCCCCNC(=O)c1cccnc1SCC(=O)Nc1ccccc1OC	V-ATPase pHluor 15.7 | V-ATPase pH SP inactive
O=C(COC(=O)c1cnc(Cl)c(Cl)c1)NCCC1=CCCCC1	V-ATPase pHluor 65 | V-ATPase pH SP inactive
CCOC(=O)c1c(C)[nH]c(C)c1C(=O)COC(=O)/C=C/c1ccc(OC(F)F)cc1	V-ATPase pHluor 10.2 | V-ATPase pH SP inactive
COc1ccc(C(=O)NCCn2cc(SCC(=O)NCC3CCCO3)c3ccccc32)cc1OC (stereo not given)	V-ATPase pHluor 8.1 | V-ATPase pH SP inactive
O=C(O)C1CC=CCC1C(=O)NNc1c(Cl)cc(Cl)cc1Cl (stereo not given)	V-ATPase pHluor 11.6 | V-ATPase pH SP inactive
O=C1CC(=O)C(n2cncn2)C(c2ccc(Cl)cc2)C1 (stereo not given)	V-ATPase pHluor 7.5 | V-ATPase pH SP inactive
NC(=O)COc1ccc(Nc2nnc(-c3ccc(O)cc3)c3ccccc23)cc1	none
COc1cccc(C(=O)Nc2ccccc2)c1	none
Cc1ccc(S(=O)(=O)N2[C@@H](c3ccc(Cl)cc3)C(C(=O)O)=C[C@H]2C(C)(C)C)cc1	none (no result: PolyA inhibitor)
CC(=O)N1CCc2cc(Br)cc(S(=O)(=O)N3CCC(C(=O)O)CC3)c21	none
